Measurements reported in ChEMBL document CHEMBL3988442, “University of Dundee, Small-Polar-MMV Screening Library” (2021).
The whole screen tested about 48,000 compounds, of which about 13,000 (27%) showed an effect of 50% or more. The list shows a part of the results.

Test system: Wolbachia pipientis
Assay: Anti-Wolbachia Cell-Based Screen
Type: functional
Parameters: scale not given: in the data most compounds retested in dose-response had high values
Details: 5 µM

| SMILES | Percent Effect [%] |
| --- | --- |
| COCCN1CCCC1c1ccnc(-c2ccccc2)n1 (stereo unspecified) | 120.2 |
| Cc1cc(N(C)Cc2ncc[nH]2)nc(-c2cccnc2)n1 | -8.057 |
| CN(C)C(C(=O)N1CCCN(C(=O)C2CCC2)CC1)c1ccccc1F (stereo unspecified) | -11.1 |
| COC(=O)[C@H]1CN(C(=O)NC(C)C)CCN1C(=O)CSC | 4.68 |
| CN1CC[C@H](c2ccccc2)[C@@H]2[C@H]1CCCCN2C(=O)c1cnccn1 | -5.726 |
| OC1CCN(Cc2c(-c3ccco3)[nH]c3ncccc23)CC1 | 97.96 |
| CC(C)C(=O)N1CCCC2(CCCN2CC2CCCC2)C1.O=C(O)C(F)(F)F (stereo unspecified) | 4.18 |
| Cn1cnc(S(=O)(=O)N2CCN(CC3CC3)c3ncccc3C2)c1.O=C(O)C(F)(F)F.O=C(O)C(F)(F)F | -19.75 |
| COc1ccc(OC)c(CN2CCCCCC2c2cccs2)c1 (stereo unspecified) | -3.603 |
| O=C(c1cn(-c2ccccc2)nn1)N1CCCC(n2cccn2)C1 (stereo unspecified) | 123.4 |
| c1ccc2sc(CN3CCCC3c3noc(C4CC4)n3)nc2c1 (stereo unspecified) | 1.502 |
| O=C(C1CC1)N1CCC[C@]2(C[C@@H](OCc3ccncc3)CO2)C1.O=C(O)C(F)(F)F | 6.09 |
| COc1ccc(CN2CC[C@@H](N)[C@@H](OC)C2)cc1Cn1cncn1 | 18.6 |
| CCN1CCCC1CNCc1cc2cc3c(cc2[nH]c1=O)OCCO3 (stereo unspecified) | 90.42 |
| N#Cc1cccc(N2CCCC3(CN(C(=O)NC4CC4)CCO3)C2)c1 (stereo unspecified) | 4.321 |
| CN(C)CCN(C)C1CCN(C(C(=O)O)c2ccc(F)c(Cl)c2)CC1 (stereo unspecified) | 97.08 |
| OCCOCCN1CCCC1c1cccc(Cl)c1 (stereo unspecified) | -3.053 |
| CC(C)CN1C(=O)CO[C@@H]2CN(C(=O)[C@H]3CCCO3)C[C@H]21 | -3.768 |
| CC(C)C1SCC(=O)Nc2c1cnn2-c1ccc(F)cc1 (stereo unspecified) | 81.09 |

| SMILES | Percent Effect [%] |
| --- | --- |
| Cc1cccc(CN(Cc2ccc(C)o2)C2CC(C)(C)NC(C)(C)C2)n1.O=C(O)CC(O)(CC(=O)O)C(=O)O | -13.89 |
| COc1cc(CNc2cnn(C(C)(C)C)c(=O)c2Cl)ccn1 | -46.44 |
| O=C(C(C1CC1)C1CC1)N1CCC(n2ccnn2)CC1 | -3.228 |
| O=C(O)C(F)(F)F.O=C(c1ccno1)N1CCO[C@@H]2CC(COCc3ccccn3)C[C@H]21 (stereo partly specified) | 99.5 |
| CN(C)CCN1CCOC2(CCN(c3nccs3)CC2)c2ccccc21 | -12.88 |
| CCN(CC)C(=O)C(c1ccccc1)N1CCn2c(C)nnc2C1 (stereo unspecified) | -5.766 |
| CCCN1CC2(CCN(C)CC2)CC1C(=O)NCCn1nc(C)nc1C (stereo unspecified) | -19.15 |
| CN(Cc1ccc(-n2cccn2)cc1)c1nc(N)nc2c1CCNCC2 | 3.985 |
| CN(C)CCCn1ccnc1C1CCCN(c2cc(N)ncn2)C1 (stereo unspecified) | -5.782 |
| CN(C)C(=O)CN1C[C@H]2CCN(C(=O)C3CCCO3)CC[C@H]2S1(=O)=O (stereo partly specified) | -8.272 |
| Cc1cc(N2CCSCC2)ccc1NC(=O)N(CCO)C1CC1 | -6.894 |
| c1ccc2c(c1)CC(n1ccnc1-c1cc3n(n1)CCNC3)CO2 (stereo unspecified) | 0.8243 |
| Cc1ccc(N2CC[C@@H](NC(=O)c3cnccn3)[C@H](O)C2)nn1 | 13.4 |
| CC(Oc1ccccc1C(F)(F)F)C(=O)NCC(=O)N1CCCC1 (stereo unspecified) | -9.214 |
| CC(C)C[C@@H]1N[C@H](C(=O)NCC2CC2)Cc2c[nH]c3cccc1c23 | 1.644 |
| O=C1CC(NS(=O)(=O)c2ccc3ccccc3c2)CN1 (stereo unspecified) | 96.97 |
| COCCN1Cc2ccnn2CC(COCc2cccnc2)C1 (stereo unspecified) | -11.51 |
| COCCN1CCOCC12CCN(Cc1ccn(C)n1)CC2.O=C(O)C(F)(F)F.O=C(O)C(F)(F)F | -14.13 |
| CCC(=O)Nc1ccc(F)cc1OC | -5.571 |

| SMILES | Percent Effect [%] |
| --- | --- |
| COc1cccc(OCC(=O)Nc2cc(C)cnc2OC)c1 | -3.039 |
| Cc1nc(C)n(CC2CN(Cc3ccncc3)Cc3nccn3C2)n1.O=C(O)C(F)(F)F.O=C(O)C(F)(F)F (stereo unspecified) | -4.303 |
| CC1CN(C)c2ccccc2CN1C(=O)CSc1ccncc1 (stereo unspecified) | -15.08 |
| COc1cc(C)ccc1C(=O)N1C[C@@H](CN(C)CCO)[C@@H](CO)C1 | -2.888 |
| O=C(c1ccccc1-c1nc[nH]n1)N1CCOC(C(F)(F)F)C1 (stereo unspecified) | -3.819 |
| Cc1nc(C)n(CC2CN(Cc3nc4ccccc4s3)CCO2)n1 (stereo unspecified) | 214.4 |
| Cc1ccccc1C1(CNC(=O)c2ccc(S(C)(=O)=O)cc2)CC1 | 72.54 |
| COc1ccc(C(=O)N2CCO[C@H]3[C@@H](OCC4CC4)CC[C@@H]32)cc1F | -14.51 |
| CC1COCCN1C(=O)c1ccc(=O)n(Cc2ccccc2)n1 (stereo unspecified) | -2.389 |
| CC(C)c1ccc(CNC(c2ccc(F)cn2)C(C)C)cc1 (stereo unspecified) | 100.5 |
| Cc1ccc(=O)n(CC2(O)CCN(Cc3cnc(N(C)C)nc3)CC2)n1 | 82.15 |
| CC(O)CN1CCC(CN(C)Cc2cc(C#N)ccc2F)CC1 (stereo unspecified) | -5.082 |
| CN1CCN2CCN(C(=O)c3cnn4cc(CCO)cnc34)CC2C1 (stereo unspecified) | -3.17 |
| CC(=O)Nc1sc2c(c1C(=O)O)CCc1ccccc1-2 | 112.1 |
| COCc1nnc(-c2cccc(C(=O)N(C(C)C)C3CCC3)c2)o1 | 24.51 |
| COc1ccc(OC)c(NC(=O)c2c(C)cn(C)c2CC(=O)O)c1 | 111 |
| CN(Cc1cccnc1)CC1CCOc2ccccc2C1 (stereo unspecified) | 1.385 |
| CC(=O)N1CCCCC1c1nc2c(c(NC3CCCC3)n1)CN(C)CC2 (stereo unspecified) | 71.52 |
